The record followed here is PubChem BioAssay AID463173 (ICCB-Longwood Screening Facility, Harvard Medical School, 2010).

Out of some 52,000 compounds screened, about 4,300 (8.3%) were called active. Rule as the data show it: active = survival mostly below about 52% (no sharp cut-off); inactive = mostly above about 56%. This excerpt belongs to a sample that is enriched for actives.

The assay has as its system DeltatarO mutant. The assay can be described thus: growth inhibition of S. aureus wild type versus tarO mutant, primary screen, teichoic acid synthesis inhibitors, RN4220, OD600 (AID 463173). To be noted: OD600, 18 h, hits give low values, screened at 18.75 µg/mL (by protocol).
Consider `COC(=O)c1ccccc1NC(=O)CN1C(=O)COc2ccccc21`, for which the survival was 69% (inactive).
The figure for `Cc1cc(N2CCC(C(O)(c3ccccc3)c3ccccc3)CC2)nc(C)n1` is 108% (inactive).
For the compound `Cc1ccc(-c2ccc(CCC(=O)O)n2-c2cccc(O)c2)cc1`, the survival is 68% (inactive).
The value for `O=C(CC1N=C2c3ccccc3N=C(SCc3ccccc3Cl)N2C1=O)NCc1cccs1` (configuration not stated) was 66% (inactive); that for `COc1c(Cl)cc(C(=O)Nc2cccc(-c3nc4ccccc4[nH]3)c2)cc1Cl` was 15% (active).
The figure for `CNS(=O)(=O)c1cn(CC(=O)Nc2ccc(F)cc2F)cc1S(=O)(=O)NC` is 0% (active).
Consider `CCC(C)NC(=O)c1ccc2c(c1)N(Cc1ccccc1F)C(=O)c1ccccc1S2=O` (configuration not stated), for which the survival is 64% (inactive).
Turning to `CCOC(=O)CSc1nc2sc3c(c2c(=O)n1Cc1ccccc1)CC(C(C)C)OC3` (configuration not stated), the survival was 74% (inactive).
As for `CC(=O)c1ccc(C(=O)N(Cc2cccnc2)c2nc3c(Cl)cccc3s2)cc1`, the survival was 91% (inactive).
For the compound `COc1ccc2c(c1)CC(C(=O)NCCCN1CCN(c3ccccc3F)CC1)CO2` (configuration not stated), the survival is 87% (inactive).
In the case of `CCCCNC(=O)c1ccc2c(=O)n(Cc3ccc(OC)cc3)c(=O)[nH]c2c1`, the survival was 68% (inactive).
The figure for `COc1ccc(CNc2ccc3cc(S(=O)(=O)N4CCCCC4)ccc3n2)cc1` is 79% (inactive).
The figure for `CC1CCN(c2nc3c(-c4cccc(Br)c4)nnn3c3ccccc23)CC1` is 104% (inactive); for `CCc1ccccc1NC(=O)Cn1nc2c3cc(F)ccc3n(Cc3cccc(C)c3)cc-2c1=O` it is 84% (inactive); for `COc1cccc(CNC(=O)CN2C(=O)CCn3nc(-c4cn(C)c5ccccc45)cc32)c1OC` it is 76% (inactive).
The figure for `CCOc1cc(C2c3c(-c4ccc(Br)cc4)n[nH]c3C(=O)N2c2ccc(Cl)cc2)ccc1O` (configuration not stated) is 35% (active); for `CC(C)Oc1ccc(CNC(=O)c2ccc(CS(=O)Cc3ccccc3Cl)o2)cc1` (configuration not stated) it is 109% (inactive).
Regarding `CCN(Cc1ccccc1)C(=O)Cn1c(=O)n(-c2ccc(C)c(C)c2)c(=O)c2c(C)c(C)sc21`, the survival is 84% (inactive).
The value for `O=CN1CCN(S(=O)(=O)c2ccc(S(=O)(=O)NC3CC3)cc2)CC1` was 72% (inactive).
The figure for `CCc1ccc(NC(=O)Cn2c(=O)c(-c3ccccc3NC(C)=O)nc3ccccc32)cc1` is 44% (active); for `COc1cc(OC)c(NS(=O)(=O)c2cc(-c3cnc(C)o3)ccc2OC)cc1Cl` it is 67% (inactive); for `O=S1(=O)c2ccccc2N(Cc2ccccc2)c2ccccc21` it is 69% (inactive).
Take `O=C(c1cccc(Cl)c1)n1nc(-c2cccnc2)nc1NCc1ccccc1`: the survival is 53% (inactive).
The value for `Cc1ccc(Cl)cc1NC(=O)Cn1c(=O)n(C(C)C)c(=O)c2oc3ccccc3c21` was 51% (inactive).
The figure for `Cc1ccc2nc(NC(=O)CSc3[nH]c(=O)ncc3C)sc2c1` is 102% (inactive); for `COc1ccc(-c2nn(CC(=O)NC3CCCC3)c3c2cnc2ccc(F)cc23)cc1` it is 46% (active); for `COc1ccccc1CNc1nc(-c2ccco2)nn1S(C)(=O)=O` it is 70% (inactive).
The figure for `COc1ccc(-c2nc3cc(NC(=O)COc4ccccc4C)ccc3o2)cc1` is 60% (inactive); for `Cc1cccc(NC(=O)c2cc3c([nH]c2=O)CC(c2ccccc2)CC3=O)c1` (configuration not stated) it is 20% (active); for `Cc1ccc(C)c(CSc2ccc3nnc(CCNS(=O)(=O)c4ccccc4)n3n2)c1` it is 75% (inactive).
For the compound `Cc1ccc(S(=O)(=O)c2nc(-c3ccccc3F)oc2N2CCCCC2)cc1`, the survival was 32% (active).
The value for `O=C(NCC(c1cccnc1)N1CCc2ccccc21)c1ccc(Cl)cc1` (configuration not stated) was 52% (inactive); that for `CC(=O)N1CCc2c(sc3c2c(=O)n(CCc2ccccc2)c(=O)n3CC(=O)Nc2ccccc2F)C1` was 55% (inactive); that for `CCS(=O)(=O)c1ncc(N(Cc2ccc(F)cc2)Cc2ccco2)c(C(=O)Nc2cc(C)ccc2C)n1` was 58% (inactive).
`COc1ccc(CC(=O)NCc2ccc3c(c2)CCN3C(=O)c2cccc(C)c2)cc1`: the survival was -4% (active).
The figure for `CCc1ccc(NC(=O)C(=O)NCC(c2cccnc2)N2CCc3ccccc3C2)cc1` (configuration not stated) is 64% (inactive); for `CSc1nc(Nc2ccc(C)cc2C)cc(-c2ccccc2)n1` it is 51% (inactive); for `CCc1cccc(NC(c2nnc(-c3ccccc3)o2)c2ccc(F)cc2Cl)c1` (configuration not stated) it is 83% (inactive).
The value for `O=C(CN1CCN(S(=O)(=O)c2cc(Cl)ccc2Cl)CC1)Nc1cccc(F)c1` was 92% (inactive); that for `NC(=O)CSc1ncnc2c1cnn2-c1ccccc1` was 82% (inactive); that for `Cc1onc(-c2ccccc2Cl)c1C(=O)Oc1ccc(Br)cc1` was 41% (active).
The value for `CCn1c(C)c(C2N3CC4(C)CN2CC(CC)(C3)C4=O)c2ccccc21` (configuration not stated) was 108% (inactive); that for `Cc1cc(=O)n2c(C(=O)Nc3ccc(C)c(Cl)c3)c(C(=O)Nc3ccccc3)sc2n1` was 56% (active).
Turning to `O=C(CCSCc1cnn(-c2ccccc2)c1-n1cccc1)NCc1ccccc1F`, the survival was 61% (inactive).
The figure for `Cc1cc(C)c(C#N)c(NC2CCCCC2)n1` is 87% (inactive); for `Cc1nc2c(cnn2-c2ccccc2)c(=O)n1-c1ccccc1` it is 73% (inactive).
`CC(NCc1ccc(F)cc1)C(=O)NC1CCCCC1` (configuration not stated): the survival is 79% (inactive).
The figure for `N#C/C(=C\c1ccc(OCc2ccc(Cl)cc2Cl)cc1)c1nc2ccccc2[nH]1` is 103% (inactive).
The figure for `COc1cccc(-c2nc(SCC(=O)Nc3ccc4c(c3)OCCO4)c(-c3ccccc3)[nH]2)c1` is 54% (inactive).
The figure for `CCc1ccc(OCC(=O)N(Cc2ccc(C(C)C)cc2)C2CCS(=O)(=O)C2)cc1` (configuration not stated) is 23% (active); for `O=c1c2ccccc2n(Cc2c(F)cccc2Cl)c(=O)n1CCc1ccccc1` it is 85% (inactive); for `Cc1nc(N2CCCC2)c2c(C(=O)N3CCN(c4ccccc4)CC3)c(C)oc2n1` it is 81% (inactive).
On to `COc1cc(C2CC(=O)c3c([nH]c(C(=O)OCc4ccc(C)cc4)c3C)C2)cc(OC)c1OC` (configuration not stated), for which the survival was 83% (inactive).
The value for `O=C(CSc1nccn1Cc1ccc(Cl)cc1)Nc1ccc2c(c1)OCCO2` was 94% (inactive).
The figure for `Cc1cccc(OCCSc2nc3ccccc3n2CC(=O)N2CCOCC2)c1C` is 50% (inactive); for `Cc1cc(-c2ccc(C)c(S(=O)(=O)NCCc3ccccc3)c2)on1` it is 80% (inactive); for `CCOC(=O)C1(C)C=C(Nc2ccc(C)cc2)C(=O)N1c1ccccc1` (configuration not stated) it is 50% (inactive).
The figure for `CCOC(=O)c1ccc(Nc2c(-c3cccc(O)c3)nc3nc[nH]n23)cc1` is 46% (active); for `O=C(O)CSCCn1cccn1` it is 93% (inactive); for `Cc1ccc(CCNC(=O)CCCc2nnc3n(C)c(=O)c4sccc4n23)cc1` it is 86% (inactive).
`Cc1cccc(NC(=O)Cn2c(=O)n(CCCCCC(=O)NCc3ccccc3)c(=O)c3sccc32)c1`: the survival is 62% (inactive).
The value for `O=C(NCCn1cc(SCc2ccccc2Cl)c2ccccc21)c1cccs1` was 57% (inactive); that for `N#Cc1ccccc1Cn1c(=O)n(-c2ccc(F)c(Cl)c2)c(=O)c2sccc21` was 112% (inactive); that for `O=c1c2ccccc2nc(-c2ccc(Cl)cc2)n1CCCOc1ccccc1F` was 57% (inactive).
The value for `Cn1c(SCC(=O)N2CCCc3ccccc32)nnc1-c1ccccc1N` was 92% (inactive); that for `CCOc1ccc(S(=O)(=O)N(CC(=O)Nc2cccnc2)c2ccccc2)cc1` was 114% (inactive).
The value for `N#Cc1cccc(NC(=O)C2CCN(c3nc(-c4ccc(Cl)cc4)no3)CC2)c1` was 82% (inactive); that for `CCC(CC)C(=O)Nc1ccccc1C(=O)OCc1cc(=O)n2nc(C3CCCCC3)sc2n1` was 92% (inactive); that for `COc1cccc(NC(=O)CSCc2cc(=O)c3ccc(C)c(C)c3[nH]2)c1` was 74% (inactive).
Take `Cc1cccc(NC(=O)NC2CC3CCCC(C2)N3CC(C)C)c1` (configuration not stated): the survival was 94% (inactive).
The figure for `COc1ccc(CCNC(=O)CN(c2ccccc2OC)S(=O)(=O)c2ccc(C)cc2)cc1` is 71% (inactive); for `Cc1ccc(OCC(=O)Nc2ccc3nc(SCc4ccccc4)sc3c2)cc1` it is 81% (inactive).
The figure for `COC(=O)CC1Oc2ccc(F)cc2-n2cc(-c3ccc(C)cc3)nc21` (configuration not stated) is 91% (inactive); for `O=C(Nc1cccc(F)c1)c1ccc2oc(=O)n(Cc3ccccc3)c2c1` it is 70% (inactive); for `COc1ccc(-c2ccc(=O)n(CC(=O)NCCc3ccccc3)n2)cc1` it is 70% (inactive).
The value for `CNC(=O)C1CCC(Cn2c(=O)c3sccc3n(CC(=O)Nc3ccc(C)cc3C)c2=O)CC1` (configuration not stated) was 87% (inactive).
For `CN(C(=O)CSc1nc(-c2ccco2)cc(C(F)(F)F)n1)c1ccccc1`, the survival was 92% (inactive).
The figure for `CC(C)c1ccc2c(c1)NC(c1ccncc1)=NC(c1cccs1)=N2` is 72% (inactive).
The figure for `Cc1ccc2[nH]c(=O)cc(C(=O)O)c2c1` is 99% (inactive); for `Cc1ccc(CCNC(=O)CN(c2ccc(C(C)C)cc2)S(=O)(=O)c2c(C)nn(C)c2C)cc1` it is 68% (inactive).
The value for `Cc1cc(F)ccc1NC(=O)CS(=O)(=O)c1cccc2nsnc12` was 77% (inactive); that for `COc1ccccc1N1CCN(c2cc(C)nc3nc(-c4ccc(C)cc4)nn23)CC1` was 40% (active).
For the compound `COc1ccc(CC(=O)Nc2cc(-c3nc4cccnc4s3)ccc2C)cc1`, the survival is 41% (active).
The value for `CCOc1ccc(-c2nnc(SCC(=O)Nc3cccc(OC)c3)nc2-c2ccc(OCC)cc2)cc1` was 0% (active).
The value for `COc1ccc(Cl)cc1N/C=C(/C#N)c1nc2ccccc2n1C` was 82% (inactive).
For the compound `CCOc1ccccc1NC(=O)Nc1nnc(N(C)Cc2ccccc2)s1`, the survival is 53% (active).
The figure for `CCN(CC)C(=O)CSc1nc2cc3c(cc2c(=O)n1CCCCCC(=O)NCc1ccc(OC)cc1)OCO3` is -1% (active); for `O=C(Nc1ccc(Cl)cc1)c1cc(S(=O)(=O)NC2CCCCCC2)ccc1F` it is 90% (inactive); for `COc1cccc(CNC(=O)CCc2c(C)nc3c(c(C)nn3-c3ccc(C)c(C)c3)c2C)c1` it is 67% (inactive).
The figure for `COc1cc(OC)cc(C(=O)Nc2ccc(-c3nc4ccccc4s3)cc2C)c1` is 72% (inactive); for `Cc1cc(C)c(NC(=O)Cn2cnc3c(oc4ccccc43)c2=O)c(C)c1` it is 69% (inactive); for `CCOc1ccc(C(=O)N2CC(=O)Nc3ccc(C)cc3C2c2ccc(F)cc2)cc1OCC` (configuration not stated) it is 67% (inactive).
